Among the data in PubChem BioAssay (NCATS) are Potency values, retold here.

Each structure is given as a SMILES string. Results filed as inconclusive are left out. Entries that show only a call come without a potency. The source made the active and inactive calls. The call rests on the fitted dose curve; in most records, active means well fitted inhibition curve with a large enough effect; inconclusive means small, poorly fitted or top-dose-only effect; inactive means flat fitted curve, though single readings scatter.
Potency means the concentration at half of the fitted maximal effect.

One assay concerns CP305. The assay is described as follows: qHTS profiling for inhibitors of Plasmodium falciparum proliferation (AID 504749). Further: nearly all actives have a fitted effect of over 60% in size. The note with it: P. falciparum in erythrocytes, SYBR Green DNA, 72 h; series mostly up to 28.7 µM. The method in brief: (§1)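 In a 72 h erythrocytic culture (37 C, humidified, 5% CO2) at 2.5% hematocrit and 0.3% starting parasitemia, compounds were tested; SYBR Green I in detergent lysis buffer stained parasite DNA overnight.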
A general note: In qHTS, concentration-response curves come from the screen itself.
For `CN1CCN(C2=Nc3ccccc3Sc3ccc(Cl)cc32)CC1`, the Potency entry is “inactive”.

Consider `NCc1ccccc1Sc1ccccc1CO`, for which the Potency result was “inactive”.

On to `O=C(c1ccc(F)cc1)C1CCN(CCn2c(=S)[nH]c3ccccc3c2=O)CC1`, for which the Potency was 6.75 µM (active).

As for `COc1ccc(C(=O)c2ccccc2O)c(O)c1`, the Potency entry is “inactive”.

On to `CCc1ccc(C(=O)C(C)CN2CCCCC2)cc1` (stereo unspecified), for which the Potency result was “inactive”.

`CCCN(CCc1cccs1)[C@H]1CCc2c(O)cccc2C1`: the Potency was 13.5 µM (active).

With `C#C[C@]1(O)CC[C@H]2[C@@H]3CCC4=CC(=O)CC[C@@H]4[C@H]3CC[C@@]21CC`, the Potency entry is “inactive”.

Turning to `FC1(F)C(F)(F)C(F)(F)C2(F)C(F)(F)C(F)(F)C(F)(F)C(F)(F)C2(F)C1(F)F` (stereo unspecified), the Potency entry is “inactive”.

Turning to `CCCc1ncc(C[n+]2ccccc2C)c(N)n1`, the Potency entry is “inactive”.

As for `O=C(O)C1(C(=O)O)CCC1.[NH2-].[NH2-].[Pt+2]`, the Potency entry was “inactive”.

With `Cc1cc(CC(=O)O)c(C)n1-c1ccc(Cl)cc1`, the Potency result is “inactive”.

For `O=C(Oc1cccc2cccnc12)c1ccccc1`, the Potency result was “inactive”.

With `Cc1ccc(O)c([C@H](CCN(C(C)C)C(C)C)c2ccccc2)c1`, the Potency was 7.57 µM (active).

With `O=C(O)c1ccc(S(=O)(=O)N(Cl)Cl)cc1`, the Potency result was “inactive”.

For `CN(C)CCC[C@@]1(c2ccc(F)cc2)OCc2cc(C#N)ccc21`, the Potency result was “inactive”.

Consider `N=C(N)N1CCc2ccccc2C1`, for which the Potency result was “inactive”.

For the compound `COc1cc(C(=O)N2CCCCCCC2)cc(OC)c1OC`, the Potency result was “inactive”.

For the compound `Cc1cccc(C)c1NC(=O)c1ccccc1C(=O)O`, the Potency result was “inactive”.

As for `CC(=O)NCCCCCC(=O)O`, the Potency entry is “inactive”.

As for `O=C1C(=O)c2ccccc2C(O)=C1C1CCC(c2ccc(Cl)cc2)CC1` (stereo unspecified), the Potency was 0.0051 µM (active).

Regarding `Cc1cccc(C)c1NC(=O)CN1CCCC1`, the Potency result was “inactive”.

For `CCOC(=O)c1c(N)sc2c1CCN(Cc1ccccc1)C2`, the Potency is 6.01 µM (active).

Turning to `NC(N)=NCc1cccc(I)c1`, the Potency entry was “inactive”.

As for `CC(C)(C)CC(C)(C)c1ccc(O)c(-n2nc3ccccc3n2)c1`, the Potency entry was “inactive”.

For `Oc1ccc(Cl)cc1Cc1cc(Cl)ccc1O`, the Potency result was “inactive”.

A further assay relates to CP315. Described as above. The note with it: P. falciparum in erythrocytes, SYBR Green DNA, 72 h; series mostly up to 28.7 µM. The method in brief: as §1
`CN1CCN(C2=Nc3ccccc3Sc3ccc(Cl)cc32)CC1`: the Potency result was “inactive”.

`CN1CCN(c2cc3c(cc2F)c(=O)c(C(=O)O)cn3-c2ccc(F)cc2)CC1`: the Potency entry is “inactive”.

As to `NCc1ccccc1Sc1ccccc1CO`, the Potency entry is “inactive”.

Take `O=C(c1ccc(F)cc1)C1CCN(CCn2c(=S)[nH]c3ccccc3c2=O)CC1`: the Potency is 15.1 µM (active).

For the compound `NC1CCN(c2nc3c(cc2F)c(=O)c(C(=O)O)cn3-c2ccc(F)cc2F)C1` (stereo unspecified), the Potency entry is “inactive”.

For the compound `CN1CCN(c2c(F)cc3c(=O)c(C(=O)O)cn4c3c2SCC4)CC1`, the Potency entry was “inactive”.

With `COc1ccc(C(=O)c2ccccc2O)c(O)c1`, the Potency entry is “inactive”.

For `CCc1ccc(C(=O)C(C)CN2CCCCC2)cc1` (stereo unspecified), the Potency entry was “inactive”.

For `Oc1c(Cl)cc(Cl)c(Cl)c1Cc1c(O)c(Cl)cc(Cl)c1Cl`, the Potency is 6.75 µM (active).

`C#C[C@]1(O)CC[C@H]2[C@@H]3CCC4=CC(=O)CC[C@@H]4[C@H]3CC[C@@]21CC`: the Potency result is “inactive”.

On to `FC1(F)C(F)(F)C(F)(F)C2(F)C(F)(F)C(F)(F)C(F)(F)C(F)(F)C2(F)C1(F)F` (stereo unspecified), for which the Potency result was “inactive”.

Turning to `CCCc1ncc(C[n+]2ccccc2C)c(N)n1`, the Potency entry was “inactive”.

For the compound `O=C(O)C1(C(=O)O)CCC1.[NH2-].[NH2-].[Pt+2]`, the Potency result was “inactive”.

Take `Cc1cc(CC(=O)O)c(C)n1-c1ccc(Cl)cc1`: the Potency entry is “inactive”.

Regarding `C[N+]1(C)CCC(=C(c2ccccc2)c2ccccc2)CC1`, the Potency result was “inactive”.

Take `Cc1ccc(O)c([C@H](CCN(C(C)C)C(C)C)c2ccccc2)c1`: the Potency was 16.9 µM (active).

With `O=C(O)c1ccc(S(=O)(=O)N(Cl)Cl)cc1`, the Potency result was “inactive”.

Consider `Cc1ccc2c(Br)cc(Br)c(O)c2n1`, for which the Potency is 12 µM (active).

Consider `N=C(N)N1CCc2ccccc2C1`, for which the Potency result was “inactive”.

On to `O=[N+]([O-])c1cccc(S(=O)(=O)NCCNS(=O)(=O)c2cccc([N+](=O)[O-])c2)c1`, for which the Potency result is “inactive”.

On to `COc1ccc(C(=O)c2ccccc2)c(O)c1`, for which the Potency result was “inactive”.

As for `COc1cc(C(=O)N2CCCCCCC2)cc(OC)c1OC`, the Potency result was “inactive”.

Take `Cc1cccc(C)c1NC(=O)c1ccccc1C(=O)O`: the Potency entry was “inactive”.

On to `CC(=O)NCCCCCC(=O)O`, for which the Potency result was “inactive”.

Regarding `O=C1C(=O)c2ccccc2C(O)=C1C1CCC(c2ccc(Cl)cc2)CC1` (stereo unspecified), the Potency was 0.0057 µM (active).

In the case of `Cc1cccc(C)c1NC(=O)CN1CCCC1`, the Potency entry was “inactive”.

In the case of `CCOC(=O)c1c(N)sc2c1CCN(Cc1ccccc1)C2`, the Potency was 6.75 µM (active).

For the compound `NC(N)=NCc1cccc(I)c1`, the Potency entry is “inactive”.

As to `COc1cc(O)c(C(=O)c2ccccc2)cc1S(=O)(=O)O`, the Potency result was “inactive”.

Turning to `CC(C)(C)CC(C)(C)c1ccc(O)c(-n2nc3ccccc3n2)c1`, the Potency entry was “inactive”.

As for `Oc1ccc(Cl)cc1Cc1cc(Cl)ccc1O`, the Potency result is “inactive”.
